Compound activity: PubChem, Broad Institute
EWS-Fli block – blocks EWS/Fli oncoprotein-driven transcription; A673 NR0B1-luciferase reporter, viability-normalised; inhibition, % at 12.6 µM; actives 0.67% (n = 350,000); AID 651661;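 active = mean inhibition of at least 50% after viability correction, with every replicate also passing that limit; inconclusive = mean reaches 50% but only one of two replicates passes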;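 note: firefly luciferase signal divided by Alamar Blue viability fluorescence both relative to DMSO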
PAX8 reporter – PAX8 transcriptional activity inhibition. RMG-I TPO-luciferase reporter, SteadyGlo, 24 h. inhibition, % at 12.6 µM. actives 1.2% (n = 360,000);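 active = mean replicate inhibition at least 60% with every replicate also reaching 60%; inconclusive = only one of the two criteria is met; inactive = mean below 60% and not all replicates reaching 60%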;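 note: luciferase light reporting Pax8 driven TPO promoter activity; plate controls were median of neutral control wells for no effect and mitoxantrone controls for full effect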
F508del corr – correctors of CFTR F508del function in bronchial epithelial cells; CFBE cells, YFP halide quenching; stimulated with forskolin plus potentiator P3; % fluorescence drop versus neutral controls; activity (quench increase), % at 7.58 µM; actives 0.36% (n = 350,000);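 active = mean added fluorescence quench of at least 8% versus neutral control, with both replicates also reaching 8%; inconclusive = only one of the mean or replicate conditions met; inactive = mean below 8% and not both replicates reaching 8%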;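 note: cells transiently co-express mutant CFTR-F508del with the halide-sensitive YFP; corrector assay measuring rescue of mutant channel to the surface after 24 h compound exposure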
LGR2 inh – blocks bursicon-induced cAMP signaling via Drosophila LGR2; HEK293 LGR2, CRE-luciferase, bursicon-stimulated, 4 h; inhibition, % at 9.99 µM; actives 0.35% (n = 380,000);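 active = drop in luminescence signal, shown as inhibition above about 50% in the replicate tests, limit read from the data, passing the limit was not always enough; inconclusive = probably only some replicates passing the limit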;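 note: agonist challenge used bursicon conditioned medium at about half maximal strength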
DNA binding – DNA binding small molecules | shares compounds with EWS-Fli block | salmon sperm DNA acridine orange fluorescence polarization | AC35, µM (titrated, usually from 68 µM), for inactives: at the highest dose activity change, negative = DNA binding | actives 2% (n = 640) | AID 720586;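 active = fitted curve reaches a 35% signal fall AC35 below twice the sample's top valid tested dose, actives reach about 48 µM in these data; inactive = the rest, including activity in the rising direction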;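 note: lower polarization ratio signals compound binding to DNA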
Numbers without * were called inactive. This is a sample that favours compounds with a hit; in the whole collection about 1.8% have one here.

`Clc1ccc(-c2ccc(C=Nc3ccc(N4CCOCC4)cc3)o2)c(Cl)c1` gave EWS-Fli block -7, PAX8 reporter 7, F508del corr 2 and LGR2 inh 19.
Screening CCCCCCCN(c1ccccc1)[C@@H]1C[C@H]2CCCC(=O)N3CC[C@@H](C1)[C@@H]23 returned EWS-Fli block 62*, PAX8 reporter 56, F508del corr 2, LGR2 inh 52* and DNA binding 3%.
Screening CN(CCOc1ccccc1)C(=O)C1CCN(C(=O)c2ccc(Cl)cc2)CC1 returned PAX8 reporter -28, F508del corr 0 and LGR2 inh -8.
For C[C@@H]1CCCCO[C@H](CN(C)S(C)(=O)=O)[C@@H](C)CN([C@@H](C)CO)C(=O)c2cc(NC(=O)CCCN(C)C)ccc2O1 the results were EWS-Fli block 1, PAX8 reporter -16, F508del corr 0 and LGR2 inh 16.
CN(C)CC1CCC/C(=C\c2ccc(OC(=O)c3ccc(Cl)cc3)cc2)C1=O (configuration not stated) was read as EWS-Fli block 59*, F508del corr -1, LGR2 inh 7 and DNA binding -8%.
`COc1cc(-c2coc3c(C(=O)NCc4ccc(C(F)(F)F)cc4)cccc23)ccc1O` gave EWS-Fli block 62*, PAX8 reporter 14, F508del corr 0, LGR2 inh -2 and DNA binding 7%.
For COc1cccc(NC(=O)N2[C@@H]3CNC[C@H]2C3c2ccc(-c3cccc(OC)c3)cc2)c1 (some centres not stated) the results were F508del corr -1 and LGR2 inh -25.
For Cc1nc2c(C)cccn2c1/C(O)=C1\C(=O)C(=O)N(CCN(C)C)C1c1ccncc1 (configuration not stated) the results were EWS-Fli block 6, F508del corr -3 and LGR2 inh 3.
For CCCNC(=O)N1[C@H](C#N)[C@H](c2ccc(C#Cc3ccc(F)cc3)cc2)[C@H]1CO the results were EWS-Fli block 71*, PAX8 reporter 52, F508del corr 3, LGR2 inh 53* and DNA binding 3%.
Screening C[C@@H]1CN([C@@H](C)CO)S(=O)(=O)c2ccc(C#CCN(C)C)cc2O[C@@H]1CN(C)Cc1ccncc1 returned EWS-Fli block 53*, PAX8 reporter -7, F508del corr -3, LGR2 inh 4 and DNA binding -7%.
COc1ccc(C(=O)CN2C(=O)c3ccccc3S2(=O)=O)cc1 was read as EWS-Fli block 87*, PAX8 reporter 93*, F508del corr 1, LGR2 inh 101* and DNA binding 6%.
Screening COc1ccc(NC(=O)N2CCCCN3[C@@H](CO)[C@H](c4ccc(C5=CCCCC5)cc4)[C@@H]3C2)cc1 returned EWS-Fli block 71*, PAX8 reporter -12, F508del corr 1, LGR2 inh -9 and DNA binding -2%.
Screening Cc1ccc(CNC(=O)CNS(=O)(=O)c2ccc3nc(C)sc3c2)cc1 returned EWS-Fli block 2, PAX8 reporter 10, F508del corr 1 and LGR2 inh 2.
For Cc1ccccc1NC(=O)c1cccc(N2C(=O)C3CCC(C)CC3C2=O)c1 (configuration not stated) the results were EWS-Fli block -3, PAX8 reporter -19, F508del corr -2 and LGR2 inh 4.
CC(C)OC(=O)/C(=C/c1ccco1)c1ccccc1 was read as EWS-Fli block -8, PAX8 reporter -20, F508del corr 0 and LGR2 inh -9.
For O=C(NCCc1c[nH]c2ccccc12)c1ccc2nc[nH]c2c1 the results were EWS-Fli block -19, PAX8 reporter -29, F508del corr -4 and LGR2 inh -4.
Screening CCCC[C@@H]1Cc2[nH][nH]c(=O)c2[C@H](c2ccc3ccccc3c2)O1 returned EWS-Fli block 52*, PAX8 reporter -3, F508del corr -2, LGR2 inh -7 and DNA binding 3%.
COc1cccc(OC)c1C(=O)Nc1cc(C)nn1-c1nc2ccccc2[nH]1 was read as EWS-Fli block 59*, PAX8 reporter 15, F508del corr 1, LGR2 inh 6 and DNA binding 2%.
Screening CCCCC[C@H](C)N1C[C@H](COCc2ccccc2)Oc2cc(N3CC[C@@H](N(C)C)C3)ccc2S1(=O)=O returned EWS-Fli block 59*, PAX8 reporter 26, F508del corr -2, LGR2 inh -2 and DNA binding -4%.
`Cc1ccc(-c2ccc3c(c2)O[C@@H](CN(C)C(=O)Nc2ccc(F)cc2)[C@H](C)CN([C@@H](C)CO)S3(=O)=O)cc1` gave EWS-Fli block 54*, F508del corr 4, LGR2 inh 1 and DNA binding -10%.
`CC(C)(C)c1ccc(Oc2ccc(N)cn2)cc1` gave EWS-Fli block 71*, PAX8 reporter 14, F508del corr -3, LGR2 inh -15 and DNA binding -14%.
Screening C[C@@H]1CCCCO[C@@H](CN(C)Cc2ccc(C(F)(F)F)cc2)[C@@H](C)CN([C@@H](C)CO)C(=O)c2cc(NC(=O)Nc3ccccc3)ccc2O1 returned EWS-Fli block 1, PAX8 reporter 58, F508del corr 0 and LGR2 inh 4.
`O=c1oc2cc(O)ccc2s1` gave EWS-Fli block 60*, PAX8 reporter -8, F508del corr 2 and DNA binding -3%.
CNC[C@H](CC1CCCCC1)NC[C@H](CO)NCCc1cccc(C(F)(F)F)c1 was read as EWS-Fli block 61*, PAX8 reporter 72*, F508del corr -3, LGR2 inh inconclusive and DNA binding -8%.
CCc1ccc(/C=C2\SC(=S)N(CCC(=O)Nc3cc(C)on3)C2=O)cc1 was read as EWS-Fli block 63*, PAX8 reporter 7, F508del corr 0, LGR2 inh 2 and DNA binding 1%.
For COC(=O)C1=C(C)N(Cc2cccc(C(F)(F)F)c2)C(=NCc2ccc(OC)cc2)NC1c1cccc(F)c1 (configuration not stated) the results were EWS-Fli block 50*, PAX8 reporter 99*, F508del corr -4, LGR2 inh 16 and DNA binding 0%.
`O=C(O)c1ccc2c(c1)C(=O)N(Cc1ccco1)C2=O` gave EWS-Fli block 2, PAX8 reporter 9, F508del corr -1 and LGR2 inh -3.
For COc1ccc(-n2c(C)cc(C(=O)CN3C(=O)c4ccccc4C3=O)c2C)cc1 the results were PAX8 reporter -52 and LGR2 inh -21.
Screening CCc1ccc(NC(=O)c2cnn3c(C(F)F)cc(C)nc23)cc1 returned EWS-Fli block 0, PAX8 reporter 7 and LGR2 inh 2.
N#CCCCCn1c(-c2cncs2)nc2ccccc21 was read as PAX8 reporter -22.
